Bioassay records from PubChem.
The list is not random: actives were taken first. Their share in the collection is about 0.92%.
RecA intein inh – inhibitors of M. tuberculosis RecA intein splicing; inhibition, % (test concentration not listed); cell-free RecA intein splicing, fluorescence; AID 2221; actives 0.75% (n = 290,000); in the data active means inhibition above about 30%; inconclusive means no clear call, values can overlap the other calls
Target sequence (P9WHJ3 whole entry, looked up): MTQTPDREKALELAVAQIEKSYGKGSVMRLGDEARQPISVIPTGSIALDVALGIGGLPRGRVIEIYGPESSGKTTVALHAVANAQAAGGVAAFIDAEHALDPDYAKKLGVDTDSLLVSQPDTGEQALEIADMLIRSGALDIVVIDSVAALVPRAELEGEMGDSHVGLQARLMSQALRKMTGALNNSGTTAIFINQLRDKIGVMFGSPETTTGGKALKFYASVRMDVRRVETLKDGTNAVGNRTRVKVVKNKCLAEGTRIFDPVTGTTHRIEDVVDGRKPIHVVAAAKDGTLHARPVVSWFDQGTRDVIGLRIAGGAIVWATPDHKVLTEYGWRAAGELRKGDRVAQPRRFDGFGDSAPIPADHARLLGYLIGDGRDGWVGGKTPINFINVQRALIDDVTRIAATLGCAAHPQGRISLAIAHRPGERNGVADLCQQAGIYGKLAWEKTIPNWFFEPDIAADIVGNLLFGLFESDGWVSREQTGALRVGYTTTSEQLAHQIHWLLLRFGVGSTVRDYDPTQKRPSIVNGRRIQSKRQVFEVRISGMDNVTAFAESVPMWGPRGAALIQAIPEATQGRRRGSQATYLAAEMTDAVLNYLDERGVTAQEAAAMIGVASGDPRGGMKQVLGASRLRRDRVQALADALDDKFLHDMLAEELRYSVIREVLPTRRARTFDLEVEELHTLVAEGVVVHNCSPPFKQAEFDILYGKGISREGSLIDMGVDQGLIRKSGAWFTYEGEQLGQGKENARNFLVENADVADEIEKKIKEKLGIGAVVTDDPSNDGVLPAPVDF
Mtb hypoxia inh – inhibitors of hypoxia-regulated fluorescent reporter in Mycobacterium tuberculosis. M. tuberculosis hypoxia-regulated fluorescent reporter, fluorescence. fluorescence inhibition, % (no concentration beside the values). actives 0.1% (n = 300,000). AID 1159583; in the data active means fluorescence inhibition mostly above about 23%, no sharp cut-off; inactive means mostly below about 17%
Rv3671c protease – inhibitors of M. tuberculosis serine protease Rv3671c. inhibition, % at 5.96 µM. P9WHR9. actives 0.048% (n = 320,000); in the data active means inhibition above about 38%;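 further: extracellular domain of Rv3671c used as enzyme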
UGM FP inh – blocks M. tuberculosis UGM enzyme; P9WIQ1; purified UGM, fluorescence polarization probe displacement; inhibition, % at 10 µM; actives 0.06% (n = 320,000); AID 504406; in the data active means inhibition above about 10%, passing the limit was not always enough; inconclusive means no clear call, values can overlap the other calls
FadD28 FP inh – inhibitors of Mycobacterium tuberculosis FadD28 bisubstrate binding; actives 0.22% (n = 360,000); FadD28 bisubstrate probe binding, fluorescence polarization; inhibition, % at 12.5 µM; in the data active means inhibition above about 8.5%, passing the limit was not always enough; inconclusive means no clear call, values can overlap the other calls
Mtb bLac sens – beta-lactam sensitization of Mtb H37Rv. M. tuberculosis H37Rv growth with meropenem, percent inhibition. inhibition, % at 25 µM. actives 0.27% (n = 330,000);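 further: growth measured after seven days incubation then overnight dye step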
GFP chromophore – counter-screen GFP chromophore formation inhibition; shares compounds with RecA intein inh; cell-free GFP chromophore formation, fluorescence; EC50, µM; actives 83% (n = 2,100)
A number is an active result; 0 = inactive; ? = inconclusive; - = not tested or not shown. Unless noted, how the calls were made is not given here.

SMILES	RecA intein inh	Mtb hypoxia inh	Rv3671c protease	UGM FP inh	FadD28 FP inh	Mtb bLac sens	GFP chromophore
CN(C)C(=O)c1ccc(N=Nc2c(O)c3ccccc3[nH]c2=O)cc1	-	0	-	-	0	-	-
Fc1ccc(/C=N/N2CCOCC2)c(F)c1	0	-	0	0	0	0	-
O=C1c2ccccc2C(=O)C12OC(c1ccccc1)C1(C(=O)c3ccccc3C1=O)C2c1ccc([N+](=O)[O-])cc1 (stereo not drawn)	0	0	0	0	0	0	-
Cc1cc(-c2[nH]nc3c2C(c2ccsc2)C(C#N)=C(N)O3)c(C)s1 (stereo not drawn)	86	-	0	0	0	0	6.6
Cc1cccc(C(=O)N2CCC(=O)N(C(COCc3cccc(Cl)c3)Cc3ccccc3)CC2)c1 (stereo not drawn)	0	0	0	0	0	0	-
CCOC(=O)c1cc(-c2ccco2)nc2c1c(C)nn2-c1ccccc1	0	-	0	0	0	0	-
Cc1ccc(NC(=O)c2ccc(NCCN)c([N+](=O)[O-])c2)cc1Cl	0	0	0	0	0	0	-
COC(Cn1c(C)c(C(C)=O)c(C(C)=O)c1C)OC	0	0	0	0	0	0	-
O=C1c2ccccc2OC2(C=Cc3ccccc3O2)N1Cc1ccccc1 (stereo not drawn)	32	0	0	0	0	0	0
COCC(C)NC(=O)Cc1ccc(F)cc1 (stereo not drawn)	0	0	0	0	0	0	-
CC1=NN(Cc2ccccc2)C(=O)/C1=C\c1ccc(N(C)C)cc1	94	0	0	0	0	0	?
CC(Oc1ccc(F)cc1)C(=O)Oc1ccc(N(C)S(=O)(=O)c2ccccc2)cc1 (stereo not drawn)	39	0	0	0	0	0	0
c1ccc(-c2ccc(C3CCCN3)cc2)cc1 (stereo not drawn)	90	0	0	0	0	0	0
COC(=O)Cn1c(O)c(N=NC(=O)CNC(=O)COc2cccc(C)c2)c2ccccc21	0	0	0	0	0	0	-
CNC(=O)c1cc(C(=O)c2ccccc2Br)c[nH]1	0	0	0	0	0	0	-
CC(=O)N1c2ccc(S(=O)(=O)N3CCC(C(=O)N4CCC(C)CC4)CC3)cc2CC1C (stereo not drawn)	0	0	0	0	0	0	-
NC(=O)c1ccc(NC(=O)Cn2c(=O)n(-c3ccccc3)c(=O)c3oc4ccccc4c32)cc1	0	0	0	0	0	0	-
O=C(N/N=C/c1ccc([N+](=O)[O-])o1)c1ccc(O)cc1	56	-	0	0	0	0	0
COc1cccc(CN2CCSCC2)c1OC	0	0	0	0	0	0	-
COc1cc(/C=C2\C(=O)N(c3ccc(S(N)(=O)=O)cc3)N=C2C)ccc1OC(=O)c1ccco1	93	0	0	0	0	0	20
CCOC(=O)CSc1nnc(NCC(=O)OC(C)C)c(=O)[nH]1	55	-	0	0	0	0	37
COc1ccc2[nH]c3c(Cl)ncnc3c2c1	76	0	0	0	0	0	0
CCOC(=O)C/C(C)=N/NC(=O)COc1ccccc1C	62	-	0	0	0	0	13
NS(=O)(=O)c1ccc(N=Cc2c(O)c3ccccc3oc2=O)cc1	36.6	-	0	0	0	0	0
Cc1c(O)ccc(/C(Cc2ccc3ccccc3n2)=N\O)c1O	0	-	0	0	0	0	-
SMILES	RecA intein inh	Mtb hypoxia inh	Rv3671c protease	UGM FP inh	FadD28 FP inh	Mtb bLac sens	GFP chromophore
CC1=C(C#N)C(=O)NC(=O)/C1=C\c1ccc(-c2ccc(C)cc2[N+](=O)[O-])o1	0	0	-	-	0	-	-
COCCN(C(=O)CCl)C(C(=O)NC1CCCCC1)c1ccccc1C (stereo not drawn)	47	0	0	0	0	0	26
Cc1ccccc1C(=O)NNC(=S)NC(=O)COc1ccccc1	40	0	0	0	0	0	31
CC1CCCN(C(=O)COc2ccc(NC(=O)c3cccs3)cc2)C1 (stereo not drawn)	44	0	0	0	0	0	0
CCNc1ccccc1CP(=O)(c1ccccc1)c1ccccc1O (stereo not drawn)	32	-	0	0	-	0	2.2
O=C(O)CC1S/C(=N/N=Cc2ccc(-c3ccc(Cl)c([N+](=O)[O-])c3)o2)NC1=O (stereo not drawn)	-	0	-	-	-	-	-
Oc1c(C=NCc2ccc(F)cc2)[nH]c2ccc(Br)c(Cl)c12	43	-	0	0	-	0	6.1
CC(=O)Nc1ccc2c(O)cc(S(=O)(=O)O)cc2c1	-	0	-	-	0	-	-
COc1ccccc1NS(=O)(=O)c1cccc(C(=O)N2CCCCCC2)c1	-	0	-	-	0	-	-
CC(/C=N/NC(=O)Cc1cc(=O)[nH][nH]1)=C\c1ccccc1	89	-	0	0	0	0	6.7
COC(=O)c1cccc(N2C(=O)C(Cl)=C(N3CCOCC3)C2=O)c1	68	0	0	0	0	0	5.2
COc1ccc(Nc2nc(-c3ccccc3)nc3ccccc23)cc1S(=O)(=O)N1CCOCC1	0	0	0	0	0	0	-
O=C(NC1CCCC1)C(c1ccc(F)cc1)N(Cc1ccccc1Cl)C(=O)CCl (stereo not drawn)	50	0	0	0	0	0	0
CN1CCc2nc(SCC(=O)Nc3ccc(OC(F)(F)F)cc3)c(C#N)c(-c3cccs3)c2C1	88	0	0	0	0	0	3.9
[O-][N+]1=c2ccc(Nc3ccccc3)cc2=NC12CCCCC2	80	0	0	0	0	0	11
CN(C)CCSc1nnc2[nH]c3ccccc3c2n1	32	0	0	0	0	0	9.4
O=C(O)c1ccc(NN=C/C=C/c2ccccc2[N+](=O)[O-])cc1	-	0	-	-	-	-	-
COc1ccc(/C=C/c2nnc(NC(=O)COc3cccc(C)c3)s2)cc1	0	0	0	0	0	0	-
OCCN1CCN(CC(O)COCC2COc3ccccc3O2)CC1 (stereo not drawn)	0	0	0	0	0	0	-
CN1CCN(Cc2nc3ccccc3c(=O)n2CC#N)CC1	0	0	0	0	0	0	-
O=C(C/C=N\OCc1c(Cl)cccc1Cl)Oc1ccc(Cl)cc1Cl	45	-	0	0	0	0	27
COc1ccc(CN=Cc2c(O)[nH]c3ccccc23)cc1	0	0	0	0	0	0	-
CC(C)[C@H](NC(=O)Nc1ccc(Oc2ccccc2)cc1)C(=O)O	62	-	0	0	0	0	0
O=[N+]([O-])c1cc(/C=N\Nc2nc(-c3ccccc3)cs2)ccc1O	0	-	0	0	0	0	-
COc1cc(C(=O)Nc2ccc(C(C)=O)cc2)c(Br)c(OC)c1OC	0	0	0	0	0	0	-
Cc1ccc(Cn2c(C(C)Nc3nc(-c4ccc(Cl)c([N+](=O)[O-])c4)cs3)nc3cc(C(F)(F)F)ccc32)cc1 (stereo not drawn)	0	0	0	0	0	0	-
CS(=O)(=O)C1=NSC2=NC(=O)/C(=C\c3ccc(OC(=O)c4ccco4)cc3)C(=N)N21	35	-	0	0	-	0	0
